The structures appear in SMILES notation. Hit rate of the full screen: of about 310,000 compounds, about 14,000 (4.5%) showed an effect of 50% or more. The effect is printed as a negative number. The sample holds strong results, similar compounds and a random draw of the others, so the mix is not that of the screen.
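Note: peak tail current of the secondary pulse compared with the same well before compound.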

In the test the target is human ether-à-go-go-related gene (hERG) potassium channel (human, UniProt Q12809). Put plainly: primary screen, population patch clamp on CHO cells stably expressing hERG; higher = less effect of the substance.
Sequence of human ether-à-go-go-related gene (hERG) potassium channel (Q12809 whole entry, looked up): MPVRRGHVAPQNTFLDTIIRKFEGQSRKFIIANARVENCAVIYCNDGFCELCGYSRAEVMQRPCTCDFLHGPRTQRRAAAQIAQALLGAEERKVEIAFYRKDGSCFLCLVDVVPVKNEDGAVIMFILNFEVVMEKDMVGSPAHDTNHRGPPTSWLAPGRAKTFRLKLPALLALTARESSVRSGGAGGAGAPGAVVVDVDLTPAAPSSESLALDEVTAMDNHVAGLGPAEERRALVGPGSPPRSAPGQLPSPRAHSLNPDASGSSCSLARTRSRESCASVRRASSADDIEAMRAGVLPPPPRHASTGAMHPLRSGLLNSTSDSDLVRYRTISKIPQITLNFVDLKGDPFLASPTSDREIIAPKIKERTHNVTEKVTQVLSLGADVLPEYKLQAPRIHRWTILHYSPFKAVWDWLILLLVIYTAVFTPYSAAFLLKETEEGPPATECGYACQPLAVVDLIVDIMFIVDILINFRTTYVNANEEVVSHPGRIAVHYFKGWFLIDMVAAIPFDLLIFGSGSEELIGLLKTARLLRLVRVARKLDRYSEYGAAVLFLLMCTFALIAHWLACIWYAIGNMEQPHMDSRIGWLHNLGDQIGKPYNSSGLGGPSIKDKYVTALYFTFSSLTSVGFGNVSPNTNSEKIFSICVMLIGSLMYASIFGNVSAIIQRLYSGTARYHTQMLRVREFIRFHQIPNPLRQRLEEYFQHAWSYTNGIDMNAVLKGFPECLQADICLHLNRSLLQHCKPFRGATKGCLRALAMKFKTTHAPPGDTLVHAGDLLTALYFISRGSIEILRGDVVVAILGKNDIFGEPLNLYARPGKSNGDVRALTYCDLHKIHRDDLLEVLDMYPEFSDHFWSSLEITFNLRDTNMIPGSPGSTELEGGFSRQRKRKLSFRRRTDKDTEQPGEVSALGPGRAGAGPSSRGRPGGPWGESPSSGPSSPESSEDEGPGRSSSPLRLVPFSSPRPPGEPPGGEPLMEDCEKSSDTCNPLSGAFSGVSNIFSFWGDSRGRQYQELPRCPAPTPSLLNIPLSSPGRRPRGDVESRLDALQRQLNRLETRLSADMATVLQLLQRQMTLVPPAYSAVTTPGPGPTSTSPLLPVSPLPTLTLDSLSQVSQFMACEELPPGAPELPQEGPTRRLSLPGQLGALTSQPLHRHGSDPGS
For `COC(=O)CSc1nnc(CNS(=O)(=O)c2ccc(C)cc2)n1C`, the “hERG current change (%, negative = inhibition) at 10uM” value is 1.97%.
The result for `CCc1ccc(OCCOCCN2CCN(C)CC2)cc1.O=C(O)C(=O)O` reads 4.8%; that for `COCCn1c(=S)[nH]c2cc(OC)c(OC)cc2c1=O`, 11%.
For `O=C(N/N=C/c1cn(-c2ccccc2)nc1-c1ccc(F)cc1)c1ccc(Br)o1`, the “hERG current change (%, negative = inhibition) at 10uM” value is on record as 27.7%.
The figure for `Cc1ccc(C(OCCN(C)C)c2cccc(C(F)(F)F)c2)cc1.O=C(O)/C=C\C(=O)O` (stereo not shown) is -58.6%; for `CCOC(=O)c1ccc(N=Cc2nc3ccccc3n2C)cc1` it is 7.61%.
For `CN(C(=O)Cn1c(=O)oc2ccccc21)C1CCCCC1`, the “hERG current change (%, negative = inhibition) at 10uM” value is -1.73%.
The figure for `NS(=O)(=O)c1cccnc1Nc1cccc(Cl)c1Cl` is -3.35%; for `CCn1ccnc1CN1CCCC(C(=O)c2cc(C)c(OC)c(C)c2)C1` (stereo not shown) it is -23.2%; for `COc1ccccc1N1CCN(S(=O)(=O)c2ccc(-n3cnnn3)cc2)CC1` it is -72%.
The figure for `COc1ccc(C2=CC(=O)N(Nc3ccccc3)C2=O)cc1` is 24.6%; for `CCN1CCN(c2nc(-c3ccccn3)nc3ccccc23)CC1` it is -56.3%; for `CCN1CCN(Cc2ccc(NC(=O)c3ccc(C)c(NC(=O)c4csc(-c5ccncc5)n4)c3)cc2C(F)(F)F)CC1` it is 7.22%.
Take `CCCC(=O)N(Cc1cc(=O)[nH]c2ccccc12)c1ccc(C)cc1`: the “hERG current change (%, negative = inhibition) at 10uM” value is listed as -3.22%.
The figure for `O=C(Nc1cccc(S(=O)(=O)N2CCCC2)c1)c1ccccc1OC(F)F` is -13.7%.
With `Cn1c(SCCOc2ccc(F)cc2)nnc1-c1ccncc1`, the “hERG current change (%, negative = inhibition) at 10uM” value is listed as -44.4%.
Regarding `Cc1cccc(C(=O)OCCN2CCOCC2)c1.Cl`, the “hERG current change (%, negative = inhibition) at 10uM” value is 12.3%.
The figure for `Cn1c(CC(=O)Nc2ccccc2F)nnc1SCC(=O)Nc1nccs1` is 18.6%.
The result for `CCOc1cc(C(c2c(C)[nH][nH]c2=O)c2c(C)[nH][nH]c2=O)ccc1OC(=O)c1cccc([N+](=O)[O-])c1` reads -4.87%; that for `O=C(COC(=O)c1ccccc1F)NC(=O)NC1CCCC1`, 1.24%; that for `CCOc1ccccc1CN1CCC(n2nccc2NC(=O)CCCc2ccccc2)CC1`, -83.7%.
The figure for `COc1ccc(N2CCN(C(=O)C3CCCN(S(=O)(=O)c4cccc5cccnc45)C3)CC2)cc1` (stereo not shown) is -32.1%; for `COc1cccc(/C=C/C(=O)OCC(=O)Nc2ccc(Cl)cn2)c1` it is 28.1%; for `CC1(C)OC(=O)C(=CNc2ccccc2)C(=O)O1` it is -4.48%.
Turning to `O=C(Nc1ccc([N+](=O)[O-])cn1)c1cc(-c2cccc(Cl)c2)nc2ccccc12`, the “hERG current change (%, negative = inhibition) at 10uM” value amounted to -8.44%.
The figure for `CCCCc1cc(=O)oc2cc(C)cc(OCC(=O)NCC3CCC(C(=O)O)CC3)c12` (stereo not shown) is -1.21%; for `CCOC(=O)N1CCN(C(=O)COc2ccc3c(c2)C(=O)CC2(CCN(C(C)=O)CC2)O3)CC1` it is -2.13%; for `CN(C)CCOc1ncnc2c1oc1ccccc12` it is -13.5%.
The figure for `CCOc1ccc(-c2cn[nH]c2N)cc1` is -5.03%.
For the compound `Cc1ccc(C)c(NC(=O)c2ccc3nccnc3c2)c1`, the “hERG current change (%, negative = inhibition) at 10uM” value was found to be 2.6%.
In the case of `CCOC(=O)C1C(=O)OC2(CCOC(C)(C)C2)C1C(=O)OCC` (stereo not shown), the “hERG current change (%, negative = inhibition) at 10uM” value was 5.89%.
The result for `NC(=O)c1c(-c2cccs2)csc1N` reads 3.94%; that for `Cc1ccc(-c2ncccc2OC(=O)C23CC4CC(CC(C4)C2)C3)cc1.Cl`, 12%; that for `O=C(NC(=S)Nc1ccc(CN2CCOCC2)cc1)c1ccc2c(c1)OCCO2`, -13.9%.
The result for `COC(=O)C1=C(c2ccc(F)cc2OCc2ccccc2)C[C@@H]2CC[C@H]1N2C(=O)NCc1ccc(OC)c(OC)c1` reads -2.13%.
Turning to `COc1cccc(OC)c1CN1CCCC(C(=O)c2ccccc2SC)C1` (stereo not shown), the “hERG current change (%, negative = inhibition) at 10uM” value was -72.6%.
The result for `Cc1cccc(NC(=O)c2ccc3c(=O)n4c(nc3c2)CCCCC4)n1` reads -67.2%; that for `Cc1ccccc1NC(=S)NC(C)C(c1ccccc1)N1CCN(C)CC1` (stereo not shown), -12.5%.
The result for `COc1ccc(/C=N\NC(=O)c2cc(O)c(O)c(O)c2)cc1COc1ccc(C(=O)OCC(C)C)cc1` reads 21%.
The figure for `COc1ccc(N2CCN(C(=O)c3cccnc3)CC2)c([N+](=O)[O-])c1` is -70.8%; for `C=CCn1c(SCC(=O)Nc2ccc3c(c2)OCO3)nnc1-c1ccccc1OC` it is -7.02%.
For the compound `CCOc1ccc(NC(=O)c2ccc3[nH]c(=O)c(=O)[nH]c3c2)cc1`, the “hERG current change (%, negative = inhibition) at 10uM” value is recorded as 16.8%.
The figure for `COCCCn1c(SCC(=O)Nc2ccc(C(=O)OC)cc2)nc2ccccc2c1=O` is -25.6%.
The figure for `O=C1C(Oc2ccc(Cl)cc2)C(c2ccc3c(c2)OCO3)N1CC1CCCO1` (stereo not shown) is -28.3%; for `CC(C)(C)N1[C@@H](CC(=O)O)c2cc(C(F)(F)F)ccc2S1(=O)=O` it is 11.2%.
The result for `CCOC(=O)c1cc2c(=O)n3ccccc3nc2n(Cc2ccccc2)c1=N` reads -74.6%.
For the compound `COc1ccc(-c2cc(C3CCNCC3)[nH]n2)cc1`, the “hERG current change (%, negative = inhibition) at 10uM” value is recorded as 18.7%.
For `Cc1c(NC(=O)CSc2ncnc3c2cnn3-c2ccccc2)c(=O)n(-c2ccccc2)n1C`, the “hERG current change (%, negative = inhibition) at 10uM” value is recorded as -64.1%.
Regarding `CCOc1ccc(CN(C)CC(=O)NCc2ccccc2Cl)cc1`, the “hERG current change (%, negative = inhibition) at 10uM” value is listed as -89.1%.
The result for `O=C(O)CCCN=C1NC2(CCCC2)Cc2ccccc21` reads -39.6%.
The figure for `CCCNC(=O)C1CCN(S(=O)(=O)c2ccc(Br)cc2)CC1` is -1.78%; for `O=C(CN1C(=O)NC(Cc2ccccc2)C1=O)Nc1ccc(F)cc1` (stereo not shown) it is -7.41%.
The figure for `CCOc1ccc(C(=O)c2cnc3ccccc3c2N2CCN(CC)CC2)cc1` is -65.5%; for `CCOc1cc(C(=O)NCc2ccc(F)cc2)ccc1OCC(=O)N1CCCCC1` it is -37.5%; for `CCOc1ccc(C(=O)c2nc3c(n2O)CCCC3)cc1` it is 18.5%.
Take `COc1ccc(NC(=O)CN2CCN(CC(=O)Nc3ccc(OC)c(OC)c3)CC2)cc1`: the “hERG current change (%, negative = inhibition) at 10uM” value is reported as -74.6%.
The figure for `CCc1nnc(NC(=O)C2CCCN2S(=O)(=O)c2ccccc2)s1` (stereo not shown) is 14.8%.
The result for `Nc1nc2n(n1)C(c1ccccc1)CC(c1ccc(F)cc1)N2` (stereo not shown) reads -10.1%.
The figure for `Cc1ccc(S(=O)(=O)NNC(=O)c2sccc2-n2cccc2)cc1` is -21.7%; for `O=C(c1cnn(-c2ccccc2)c1-n1cccc1)N1CCN(C2CCCCC2)CC1` it is -67.2%.
With `COc1ccccc1-c1c(C)nn2c(N3CCN(c4ccccc4OC)CC3)cc(C)nc12`, the “hERG current change (%, negative = inhibition) at 10uM” value is 3.75%.
The figure for `Cc1cc(C)n(CC(O)CN(c2ccccc2)S(=O)(=O)c2ccc3ccccc3c2)n1` (stereo not shown) is -6.13%.
The result for `COC(=O)c1sc2ncn(-n3c(C)ccc3C)c(=O)c2c1C` reads 19.7%.
Consider `N#Cc1c(N)nc2c(c1N)CC(COc1ccccc1)O2` (stereo not shown), for which the “hERG current change (%, negative = inhibition) at 10uM” value came to -6.98%.
The figure for `COc1ccc(OC)c(Nc2cc(-c3ccccc3)nc(N)n2)c1` is -55.9%; for `O=C(CN1CCN(S(=O)(=O)c2ccc(F)c(Cl)c2)CC1)N1CCNC1=O` it is -1.79%; for `CC(C)CC(=O)N1CCN(C(=O)c2cccc(F)c2)CC1` it is 0.0457%.
Consider `CCc1cc(C(=O)N2CCN(c3ccccn3)CC2)sc1C`, for which the “hERG current change (%, negative = inhibition) at 10uM” value is -3.12%.
For the compound `COc1ccc(OCc2nn3c(-c4ccco4)nnc3s2)cc1`, the “hERG current change (%, negative = inhibition) at 10uM” value is -36.6%.
The figure for `COc1cccc(CNC(=O)CSC(=S)N2CCCC2)c1` is 2.79%; for `Cc1nc(CC(=O)N2CCN(S(=O)(=O)c3ccccc3C#N)CC2)cs1` it is 10.3%.
The result for `O=c1[nH]c(CN2CCN(c3ccc(F)cc3)CC2)nc2ccccc12` reads -15.1%; that for `Nc1ccc(C#Cc2c(-c3ccsc3)oc3ccc(N4CCOCC4)cc23)cc1`, 5.98%; that for `CCOc1ccc(/C=N/NC(=O)C2(O)c3ccccc3-c3ccccc32)cc1`, 4.13%.
The figure for `COc1ccc(NC(=O)/C(C#N)=C\c2cc(C)n(-c3ccc4c(c3)OCO4)c2C)cc1` is 3.77%; for `OCCNc1c2ccccc2nc2ccccc12` it is -31%.
On to `COc1ccc(C(CNC(=O)c2cccc(S(=O)(=O)Nc3ccccc3OC)c2)N2CCCC2)cc1` (stereo not shown), for which the “hERG current change (%, negative = inhibition) at 10uM” value is -56.6%.
The result for `COc1ccc(CCCNC(=O)C2CCC(=O)N(CCc3cccc(F)c3)C2)cc1` (stereo not shown) reads -53.1%.
In the case of `Cc1ccc(C2Oc3ccccc3C3=C2C(c2cccs2)n2ncnc2N3)cc1` (stereo not shown), the “hERG current change (%, negative = inhibition) at 10uM” value is -7.55%.
`CCOC(=O)C(O)(c1ccc(NC(=O)c2ccc(Cl)c(Cl)c2)cc1)C(F)(F)F` (stereo not shown): the “hERG current change (%, negative = inhibition) at 10uM” value came out at -4.61%.
The result for `CSC1=NC2(CC(c3ccccc3)Oc3cc(O)ccc32)CC(C)(C)N1` (stereo not shown) reads -76.1%; that for `Cc1cccn2c(=O)c3cc(S(=O)(=O)c4ccc(Br)cc4)c(=N)n(C4CCCC4)c3nc12`, 9.92%.
The figure for `CC(c1ccccc1)n1cncc1C(=O)O` (stereo not shown) is 18%.
`Cc1ccsc1C(=O)C1CCCN(Cc2ccn[nH]2)C1` (stereo not shown): the “hERG current change (%, negative = inhibition) at 10uM” value amounted to 6.96%.
The figure for `CCOC(=O)C1CCCN(CCC(=O)Nc2ccc(C)cc2)C1.Cl` (stereo not shown) is -30.4%.

The record behind these values is publication PMC4336329 (PLoS ONE, 2015).
